Dicer processing: blocks human Dicer maturation of pre-miR-21. AID 1347074. hit rate 6% among 47,000. z-score at 25 µM. Q9UPY3. cat-ELCCA pre-miR-21 Dicer processing, chemiluminescence; hits give high values; in the data active means z-score above about 3, passing the limit was not always enough;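 further: plate controls were vehicle for no effect and no enzyme for full effect; higher signal means more uncleaved substrate so more Dicer inhibition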
The depositor's hits bear a star. Shown is part of a subset that was picked to be rich in hits.

Screening CCOC(=O)c1cc(NC(=O)NC(=O)c2c(Cl)cccc2Cl)ccc1Oc1cncc(Cl)c1 returned Dicer processing 2.3.
`Cc1ccc(OCCn2c(SCCO)nc3ccccc32)cc1` gave Dicer processing 0.65.
For COc1cc(/C=N/n2c(C)nc3c(ncn3-c3ccccc3)c2=O)cc(OC)c1OC the results were Dicer processing -2.1.
Screening COc1ccc(-c2nn(CCC#N)c(=O)[nH]2)cc1 returned Dicer processing 0.66.
Cc1ccc(C)n1-c1ccc(Cl)cc1C(=O)O was read as Dicer processing 12*.
`COc1ccc(CCN2C(=O)CSC2=Nc2ccc(Cl)cc2C)cc1OC` gave Dicer processing 2.3.
For COc1ccc(-c2nc(N(C)c3ccccc3)[nH]c(=O)c2C#N)cc1 the results were Dicer processing -0.19.
For NC(=S)c1cnccc1C(F)(F)F the results were Dicer processing -0.82.
Screening COc1ccc(NC(=O)Nc2c(SC)nsc2SC)cc1 returned Dicer processing 4*.
For CC(=O)N[C@H]1C(OC(C)=O)O[C@H](COC(C)=O)[C@@H](OC(C)=O)[C@@H]1OC(C)=O (some centres undefined) the results were Dicer processing -0.93.
Screening Cc1ccc(S(=O)(=O)NC2=NCN(Cc3cccnc3)CN2)cc1 returned Dicer processing 4.5*.
For Fc1ccc(CN2C3=NCCCN3c3ccccc32)cc1 the results were Dicer processing 0.52.
O=c1[nH][nH]c(=S)n1-c1ccc(OCc2ccccc2)cc1 was read as Dicer processing -1.1.
`Cc1ccc(/C(O)=C2\C(=O)C(=O)N(CCN3CCOCC3)C2c2ccc(F)cc2)cc1` (centres undefined) gave Dicer processing 1.9.
CCCN1C(=O)C(O)(CC(=O)c2c(C)coc2C)c2ccccc21 (centres undefined) was read as Dicer processing 0.41.
For CSC(=Nc1cccc(SC)c1)NC#N the results were Dicer processing 1.5.
Screening CCCN/C(=C/C(=S)Nc1cccc2ccccc12)c1ccc(OC)cc1 returned Dicer processing 2.4.
For O=c1cc(CSc2ccc(Cl)cc2)[nH]c2[nH]n(-c3ccccc3)c(=O)c12 the results were Dicer processing 5.4*.
Screening COc1ccc(C2c3c(oc4ccccc4c3=O)C(=O)N2Cc2ccc3c(c2)OCO3)cc1OC (centres undefined) returned Dicer processing 1.1.
For CCOC(=O)Cc1csc(NC(=O)Nc2ccc(OCc3ccccc3)cc2)n1 the results were Dicer processing 1.3.
For O=S(=O)(CCSc1nccc(-c2cccs2)n1)c1ccc(F)cc1 the results were Dicer processing 0.76.
Screening COc1ccc2c(c1)CCc1sc(NC(=O)c3cc(C)on3)nc1-2 returned Dicer processing 0.98.
Screening O=C(O)c1cc2n(n1)C(C(F)(F)F)CC(c1ccc(Cl)cc1)N2 (centres undefined) returned Dicer processing 1.7.
For CCCCCCSc1nnc2c(n1)OC=Nc1ccccc1-2 the results were Dicer processing 2.8.
OCCN1CN=C(SCc2ccc(Cl)c(Cl)c2)NC1 was read as Dicer processing -0.52.
For COc1ccc(C#N)cc1Br the results were Dicer processing -0.35.
Screening CCOC(=O)c1c(NC(=O)CCC(=O)O)sc(C)c1C returned Dicer processing 2.1.
CCCSC(=NCC)Nc1c(C)cccc1C was read as Dicer processing 0.82.
Cc1cccc(/C=C2\SC(=S)N(/N=C/c3ccc(Cl)cc3Cl)C2=O)c1 was read as Dicer processing -1.4.
For Cc1cc(O)ccc1Nc1nc(-c2ccccn2)cs1 the results were Dicer processing 5.4*.
For NC(N)=N/N=C/c1ccc(Cl)c(Cl)c1 the results were Dicer processing 0.83.
`Cc1cc(-c2noc(-c3cccc(F)c3)n2)c2ccccc2n1` gave Dicer processing 0.58.
`O=C(COc1ccc(Cl)cc1)Nc1nccs1` gave Dicer processing -0.38.
Screening CC(C)c1ccc(NC(=O)CSC2=C(C#N)C(c3cccs3)C3=C(CC(C)(C)CC3=O)N2)cc1 (centres undefined) returned Dicer processing -0.28.
O=C1NC(c2ccccc2)=N/C1=C/c1ccccc1 was read as Dicer processing -0.81.
O=C(Nc1nc2c(ccc3ccccc32)s1)c1ccco1 was read as Dicer processing 5.7*.
Cc1cc(NC(=O)c2cc3ccccc3c(=O)o2)no1 was read as Dicer processing -2.
CCCN1C(=O)C(O)(CC(=O)c2ccc(OCC)cc2)c2cc(Br)ccc21 (centres undefined) was read as Dicer processing 0.91.
O=C(O)COc1ccc2oc3c(c2c1)CCCC3 was read as Dicer processing 0.97.
For CC1=C(C(=O)OCc2ccccc2)C(c2cccc(O)c2)C2=C(CC(c3ccccc3)CC2=O)N1 (centres undefined) the results were Dicer processing 3*.
For Cc1[nH][nH]c(=O)c1C(c1ccccc1OCc1ccc(Br)cc1)c1c(C)[nH][nH]c1=O the results were Dicer processing -6.6.
Screening CCOC(=O)c1ccc2nc(C(F)(F)F)cc(N3CCOCC3)c2c1 returned Dicer processing -0.97.
`O=C1CCC([N+](=O)[O-])C(c2ccccc2Cl)N1` (centres undefined) gave Dicer processing -0.81.
CCOc1cccc(C(Nc2ccccn2)c2ccc3ccc(C)nc3c2O)c1O (centres undefined) was read as Dicer processing 0.08.
`Fc1cccc(Cn2c(-c3cncs3)nc3ccccc32)c1` gave Dicer processing 0.94.
`CC(C)NC(=O)c1cc2nc(-c3ccc(Br)cc3)cc(C(F)(F)F)n2n1` gave Dicer processing -0.02.
For Cc1ccc(-c2n[nH]c(=S)c3ccccc23)cc1S(=O)(=O)N1CCN(C)CC1 the results were Dicer processing 0.77.
`CN(C)c1ccc(C2C3C(=O)N(Cc4ccccc4)C(=O)C3ON2c2ccccc2)cc1` (centres undefined) gave Dicer processing 3.3*.
`COc1ccccc1NC(=O)N1c2ccccc2Sc2ccccc21` gave Dicer processing 3.1*.
For O=S1(=O)c2cccc3cccc(c23)N1Cc1cc2c(cc1Cl)OCO2 the results were Dicer processing 0.54.
For CCOC(=O)c1cc(C)ccc1NC(=O)c1ccc(Cl)cc1 the results were Dicer processing -0.46.
O=c1c2oc3nc(-c4ccccc4)cc(-c4ccco4)c3c2ncn1/N=C/c1ccc(F)cc1 was read as Dicer processing 2.5.
Screening Cc1cc(C)nc(SCC(=O)c2ccc(F)cc2F)n1 returned Dicer processing 3.7*.
For CCOC(=O)c1c(NC(=O)CCC(=O)OC)sc2c1CCCC2 the results were Dicer processing -1.2.
Screening CN1CCN(C(=O)c2cnn3c(C(F)(F)F)cc(-c4ccco4)nc23)CC1 returned Dicer processing 1.1.
For c1ccc(-c2ccc(C3Nc4cccc5cccc(c45)N3)cc2)cc1 the results were Dicer processing 3.2*.
Screening COc1ccc2[nH]c(C)c(CN3CCC(C)CC3)c(=O)c2c1 returned Dicer processing 3.5*.
Screening CCOC(=O)CSc1nc(C)c2ccc(C)cc2n1 returned Dicer processing 0.44.
CC(C)(C)C1CCC(=O)C(C2(O)C(=O)Nc3ccc(Br)cc32)C1 (centres undefined) was read as Dicer processing 0.1.
CCOC(=O)c1cnn(-c2ncnc3sccc23)c1N was read as Dicer processing -0.23.
Screening CCOc1c(N2CCOCC2)c(=O)c1=O returned Dicer processing 0.88.
`COc1ccc(-c2nc3n(n2)C(c2cc(OC)ccc2OC)C2=C(CCCC2=O)N3)cc1` (centres undefined) gave Dicer processing 2.4.
For CC1=C(C(=O)OC2CCCCC2)C(c2cccc(O)c2)C2=C(CC(C)(C)CC2=O)N1 (centres undefined) the results were Dicer processing -0.1.
`Cc1c2c(=O)n(-c3nc4ccccc4s3)nc-2cc(O)n1CCN1CCOCC1` gave Dicer processing -0.61.

Source: PubChem BioAssay (Center for Chemical Genomics, University of Michigan)
